Compound activity from PubChem.
An excerpt weighted towards active compounds, which were near 1.2% of everything screened.
PI5P4Ka inh: blocks human PI5P4K alpha kinase activity; P48426; PI5P4Kalpha enzyme, ADP-Glo luminescence, 60 min; active compounds read low; max response, %; 1.2% of 330,000 active; AID 652105; active = max response of -50% or lower; inconclusive = between -30% and -50%; inactive = -30% or higher; note: value at the top dose of about 77 µM
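Reactions run in 0.038 M HEPES pH 7.4, 0.28 mM EGTA, 0.1% CHAPS and 5% DMSO, with PI5P4Kalpha, substrate, compound and 5 microM ATP final, one hour at room temperature. Readout is ADP-Glo luminescence.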
PI4K2A inh: PI4K2A (human) kinase inhibition | Q9BTU6 | purified PI4K2A, ADP-Glo luminescence, 1 h; active compounds read low | activity change, negative = inhibition, % at 76.9 µM | 0.13% of 420,000 active; in the data active = activity change below about -50%; inconclusive = mostly about -30% to -49%;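 note: -100% = wells without enzyme as full effect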
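PI4K2A activity was measured by ADP-Glo luminescence: enzyme (4 ug/mL stock) and phosphatidylinositol (1.2 mM stock) in Tris pH 7.5/MgCl2/EGTA/Triton X-100 buffer were reacted with ATP (300 microM stock) for one hour at ambient temperature.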
RGS12 GoLoco inh: blocks human Gai1 binding to RGS12 GoLoco peptide, red readout | P63096 | Gai1:RGS12 GoLoco peptide FP, rhodamine, 10 min | Potency, µM (top dose mostly 61.6 µM), without a hit: at the top dose activity, negative = inhibition, usual class: inhibitors | 0.44% of 230,000 active | AID 880; active = well fitted inhibition curve with a large enough effect, not every such curve was filed as active; inactive = no such curve, though single readings can be large or run the other way; note: potency is the fitted concentration of half-maximal effect; nearly all actives have a fitted effect of over 30% in size
KAT2A inh: blocks human GCN5L2 histone acetyltransferase; Q92830; GCN5L2 HAT assay, ThioGlo1 CoA-SH fluorescence; Potency, µM (highest dose often 58.9 µM), without a hit: top-dose activity change, negative = inhibition, usual class: inhibitors; 0.21% of 390,000 active; note: potency is the fitted concentration of half-maximal effect
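qHTS, 1536-well. 20nM enzyme, pH 7.5 HEPES/EDTA/Tween-20 buffer; 15 min compound preinc., RT. Start: 75uM H3(1-25), 70uM AcCoA, 50uM ThioGlo1. Read Ex340/Em540 at t=0 (autofluorescence flag) and t=20 min.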
Pin1 inh: human Pin1 inhibition; Potency, µM (top dose mostly 115 µM), without a hit: top-dose activity, negative = inhibition, usual class: inhibitors; 0.009% of 390,000 active; AID 504891; Q13526; Pin1 FP peptide displacement, HiFluor488, 10 min; active = well fitted inhibition curve with a large enough effect in the polarisation, with a control signal flat, not every such curve was filed as active; inconclusive = small, poorly fitted or top-dose-only effect, or effect the other way, or a change in a side signal; inactive = no such curve, though single readings can be large or run the other way; the % refers to the polarisation; note: potency is the fitted concentration of half-maximal effect
Target sequence (Q13526 whole entry, looked up): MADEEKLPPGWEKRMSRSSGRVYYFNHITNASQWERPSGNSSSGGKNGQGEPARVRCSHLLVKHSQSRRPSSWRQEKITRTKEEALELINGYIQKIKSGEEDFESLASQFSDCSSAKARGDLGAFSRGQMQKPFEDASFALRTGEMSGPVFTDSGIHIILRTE
Tb PGK inh: inhibitors of T. brucei phosphoglycerate kinase. P07378. PGK/GAPDH coupled, Kinase-Glo luminescence, 60 min. Potency, µM (doses to about 57.5 µM), for the others: top-dose activity change, negative = inhibition, most hits filed as inhibitors. 0.043% of 380,000 active; note: potency is the fitted concentration of half-maximal effect; nearly all actives have a fitted effect of over 60% in size
Target sequence (P07378 whole entry, looked up): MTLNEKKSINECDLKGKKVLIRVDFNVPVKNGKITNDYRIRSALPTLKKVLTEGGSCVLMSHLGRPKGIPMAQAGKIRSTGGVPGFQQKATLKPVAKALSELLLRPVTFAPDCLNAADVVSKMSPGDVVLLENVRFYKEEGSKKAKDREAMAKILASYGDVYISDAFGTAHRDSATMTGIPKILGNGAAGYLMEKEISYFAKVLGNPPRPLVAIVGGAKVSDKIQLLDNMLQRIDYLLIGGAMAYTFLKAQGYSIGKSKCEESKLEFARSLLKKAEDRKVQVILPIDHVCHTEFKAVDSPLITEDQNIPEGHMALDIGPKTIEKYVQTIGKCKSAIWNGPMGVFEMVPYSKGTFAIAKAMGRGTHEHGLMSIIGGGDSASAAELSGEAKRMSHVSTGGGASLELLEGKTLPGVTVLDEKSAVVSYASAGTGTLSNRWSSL
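Recombinant glycosomal PGK reaction used 1,3-bisphosphoglycerate generated in-well by GAPDH (100nM final) in 100mM TEA pH 7.6, 5mM MgCl2, 0.01% Tween-20. After 60 minutes at room temperature, ATP was read by Kinase-Glo Plus luminescence end-point.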
* = called active by the depositor; i = inactive; ? = inconclusive; . = no result shown; ! = not active in a repeat; [ ] = dose if it differs, or a comment. Unless noted, calls come from the whole dose curve; as a rule, active = well fitted curve in the direction sought with a large enough effect; inconclusive = small, poorly fitted or top-dose-only effect, or another doubt; inactive = no such curve, though single readings can be large; an effect the other way counts as inactive or inconclusive. Unless noted, % is set by controls: 0 for no effect and ±100 for the full control effect.

SMILES	PI5P4Ka inh	PI4K2A inh	RGS12 GoLoco inh	KAT2A inh	Pin1 inh	Tb PGK inh
COc1cc(Cl)c(S(=O)(=O)N2CC(C)OC(C)C2)cc1Cl (stereo unspecified)	.	-1.0	-1.9%	2.2%	?	1.6%
Cc1ccsc1C1NC(=O)c2ccccc2N1 (stereo unspecified)	-9.3	1.0	12.0%	-2.9%	-10.7%	6.2%
CC(C)n1c(=S)[nH]c2c1c(=O)[nH]c(=O)n2C	-75.9*	0.9	10µM*	?	3.5%	i
CC1CCCC(NC(=O)CSc2ncccc2C(=O)O)C1C (stereo unspecified)	2.4	8.2	2.5%	-6.4%	-10.9%	0.3%
CC(Nc1cccc2ccccc12)C(=O)N/N=C/c1ccc([N+](=O)[O-])cc1 (stereo unspecified)	2.1	-3.0	-0.3%	?	-7.5%	-2.9%
COc1cc(/C=C2/C(=O)N(c3ccc(Br)cc3)N=C2C)cc([N+](=O)[O-])c1O	.	.	.	1.6%	.	.
COc1cccc(/C=C/C(=O)OCC(=O)NCc2ccco2)c1	-53.2*	-10.0	8.8%	-5.0%	?	-2.3%
O=c1c(-c2ccc([N+](=O)[O-])cc2)coc2c(O)c(O)ccc12	-7.4	1.6	-7.5%	-9.2%	?	8.91µM*
O=C(N/N=C\C=C\c1ccco1)c1cncc(Br)c1	-53.0*	-10.6	7.7%	-26.3%	?	-2.2%
CCCN=C1N(CC)C[C@@H]2[C@@H]3C(=O)N(Cc4ccccc4)C(=O)[C@@H]3[C@](C)(C(=O)OC)N12	-5.1	-0.9	.	-5.3%	-8.7%	-4.6%
Cn1c(=O)n(Cc2ccco2)c(=N)c2c3c(sc21)CCC3	.	-4.9	13.5%	.	3.1%	-12.2%
O=C(O)C1=CC(=C(c2ccc(O)c(C(=O)O)c2)c2ccc(O)c(C(=O)O)c2)C=CC1=O	.	-85.7*	2.82µM*	0.316µM*	.	.
Cc1cccc(C)c1NC(=O)C(c1ccccc1F)n1c(=O)c(-c2ccco2)nc2ccccc21 (stereo unspecified)	-67.3*	-7.5	.	.	.	.
Nc1c(N2CCCC2)cc(Cl)c2nonc12	.	-66.1*	.	-11.6%	?	-20.6%
Cc1[nH]nc2c1C(c1ccsc1)C(C#N)=C(N)O2 (stereo unspecified)	-59.7*	0.4	10.9%	-2.2%	-0.7%	-7.9%
COc1ccc(CNC(=O)C2CCCN(C(=O)Nc3ccccc3OC)C2)cc1 (stereo unspecified)	-3.3	0.1	.	-1.3%	-0.6%	-8.1%
CCS(=O)(=O)c1ccc2oc(Nc3cc(C)cc(C)c3)nc2c1	.	-1.5	14.5%	-11.3%	-0.7%	-6.0%
CC(C)(C=O)C1=CC(=O)c2ccccc2C1=O	-52.0*	-2.0	-12.9%	-10.1%	-21.8%	-1.7%
N#Cc1cccc(NC(=O)CSc2ccccc2)c1	.	-2.8	-4.3%	-5.3%	11.0%	.
O=C1N=C(N2CCN(c3ccccc3)CC2)S/C1=C\c1cn[nH]c1-c1ccccc1	-51.5*	-2.6	4.5%	-3.9%	24.0%	-8.9%
CCC(C)Sc1ccc(-c2nc3cnccn3c2NC2CCCCC2)cc1 (stereo unspecified)	-12.6	-1.8	.	28.2µM*	6.2%	5.6%
COc1ccc(C(=O)OCC[N+]2(C)CCCCC2)cc1	4.1	0.1	12.6µM*	-19.1%	4.1%	3.6%
Cc1cc(C)c2c(n1)sc1c(O)cc(=O)[nH]c12	.	-5.9	11.9%	-9.7%	.	-8.3%
N#Cc1c(NC(=O)c2ccccc2)sc2c1CCCCC2	6.2	-8.4	12.3%	-1.5%	4.6%	-0.7%
O=C(O)c1cc(O)c2c(c1)[C@H]([C@H]1c3cc(C(=O)O)cc(O)c3C(=O)c3c(O[C@@H]4O[C@H](CO)[C@@H](O)[C@H](O)[C@H]4O)cccc31)c1cccc(OC3O[C@H](CO)[C@@H](O)[C@H](O)[C@H]3O)c1C2=O (stereo partly specified)	-78.6*	-64.2*	.	0.708µM*	0.708µM*	?
SMILES	PI5P4Ka inh	PI4K2A inh	RGS12 GoLoco inh	KAT2A inh	Pin1 inh	Tb PGK inh
O=C(NC1CCCCC1)C(c1ccc(C(F)(F)F)cc1)n1c(=O)c(-c2ccco2)nc2ccccc21 (stereo unspecified)	-75.2*	-8.7	.	.	.	.
Cn1ccnc1SCc1ccc([N+](=O)[O-])cc1	.	-11.9	2.8%	0.794µM*	-9.5%	-1.3%
CC(C)CN(C(=O)COC(=O)c1cc2c(s1)CCC2)C1CCS(=O)(=O)C1 (stereo unspecified)	-61.8*	-26.3	4.6%	-6.2%	?	?
Cc1cccc(C)c1NC(=O)C(c1ccnc2ccccc12)n1c(=O)c(-c2ccco2)nc2ccccc21 (stereo unspecified)	-72.2*	-6.8	.	.	.	.
O=C(N/N=C\c1cccc([N+](=O)[O-])c1O)C1COc2ccccc2O1 (stereo unspecified)	-69.1*	0.5	3.2%	37.2%	-7.7%	0.6%
CCN(CC)c1ccc(/C=C2/C(=O)c3ccc(C(=O)O)cc3C2=O)cc1	-92.5*	-24.5	26.2%	-12.8%	?	-24.8%
CC(=O)c1ccc(S(=O)(=O)N2CCN(CC#N)CC2)cc1	1.9	2.7	-2.0%	-2.2%	-14.7%	-0.6%
Nc1c(Br)cc(Br)cc1CNC1CCC(O)CC1 (stereo unspecified)	8.3	4.0	20µM*!	-7.0%	-1.3%	8.7%
CCOc1ccc(N(CC)S(=O)(=O)N2CCCC(C(=O)Nc3cc(Cl)ccc3OC)C2)cc1 (stereo unspecified)	.	-0.2	.	-8.4%	8.8%	-6.5%
CCCCC1OC23CCCCC2C(C#N)(C#N)C1(C#N)C(=N)O3 (stereo unspecified)	-6.7	-0.8	28.2µM*	-10.5%	?	-2.9%
O=c1cc(/N=C/c2coc3cc(Br)ccc3c2=O)[nH]c(=S)[nH]1	-83.1*	-2.9	11.1%	-13.3%	1.3%	-6.2%
O=C(C1CCC(=O)N1Cc1cccs1)N1CCOCC1 (stereo unspecified)	1.2	-3.5	4.5%	2.5%	-2.2%	-3.0%
Cc1c(N=Nc2ccc(O)cc2)c(=O)n(-c2ccccc2)n1C	2.7	0.1	9.1%	-1.8%	0.6%	i
COc1cccc(/C=N/Nc2ccc(C(=O)O)cc2)c1O	-21.1	-73.0*	10.5%	-10.3%	0.0%	-0.5%
COc1cc(C2CC(=O)c3cnc(N)nc3C2)cc(OC)c1OC (stereo unspecified)	.	1.8	-1.5%	-10.1%	-0.8%	5.2%
Cc1ccc(NS(=O)(=O)N2CCOCC2)cc1	3.7	3.8	.	0.5%	-6.4%	i
Cc1ccc(-c2n[nH]c(=S)n2/N=C/c2c(C)[nH]n(-c3ccccc3)c2=O)cc1	-57.5*	-2.4	-0.4%	-10.3%	-6.5%	i
CCOC(=O)CCSc1n[nH]c(=S)s1	-28.5	-7.2	-35.2%	?	0.8%	-6.3%
CCOc1ccc2nc(Cl)sc2c1	-9.3	-3.1	4.5%	-0.6%	-5.4%	i
CC(C)(C)Cc1nnc(NC(=O)c2ccc([N+](=O)[O-])cc2)s1	-7.9	0.9	4.7%	-2.2%	0.1%	4.2%
N#Cc1ccc(C(C(=O)NC2CCCCC2)n2c(=O)c(-c3ccco3)nc3ccccc32)cc1 (stereo unspecified)	-74.5*	-21.3	.	.	.	.
